Results published in PubChem BioAssay.
The source made the active and inactive calls. Cut-off read from the data, not from the text of the source, unless noted: active = inhibition above about 80%; inactive = the rest.

Experiments:
[1] = target: NAD(+) hydrolase SARM1 (Homo sapiens) (UniProt Q6SZW1); test: blocking NAD cleavage by SARM1 SAM-TIR – cell lysate, NAD-Glo luminescence (AID 1508614;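 active = compound whose remaining NAD level is above about 45 nM, limit read from the data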;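 note: higher remaining NAD means stronger inhibition of SARM1 NADase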); settings: SAM-TIR HEK293T lysate NADase, at 1 µM, stronger effect = higher value
Chain of NAD(+) hydrolase SARM1 (Homo sapiens) (Q6SZW1 whole entry, looked up, the tested form may be a part): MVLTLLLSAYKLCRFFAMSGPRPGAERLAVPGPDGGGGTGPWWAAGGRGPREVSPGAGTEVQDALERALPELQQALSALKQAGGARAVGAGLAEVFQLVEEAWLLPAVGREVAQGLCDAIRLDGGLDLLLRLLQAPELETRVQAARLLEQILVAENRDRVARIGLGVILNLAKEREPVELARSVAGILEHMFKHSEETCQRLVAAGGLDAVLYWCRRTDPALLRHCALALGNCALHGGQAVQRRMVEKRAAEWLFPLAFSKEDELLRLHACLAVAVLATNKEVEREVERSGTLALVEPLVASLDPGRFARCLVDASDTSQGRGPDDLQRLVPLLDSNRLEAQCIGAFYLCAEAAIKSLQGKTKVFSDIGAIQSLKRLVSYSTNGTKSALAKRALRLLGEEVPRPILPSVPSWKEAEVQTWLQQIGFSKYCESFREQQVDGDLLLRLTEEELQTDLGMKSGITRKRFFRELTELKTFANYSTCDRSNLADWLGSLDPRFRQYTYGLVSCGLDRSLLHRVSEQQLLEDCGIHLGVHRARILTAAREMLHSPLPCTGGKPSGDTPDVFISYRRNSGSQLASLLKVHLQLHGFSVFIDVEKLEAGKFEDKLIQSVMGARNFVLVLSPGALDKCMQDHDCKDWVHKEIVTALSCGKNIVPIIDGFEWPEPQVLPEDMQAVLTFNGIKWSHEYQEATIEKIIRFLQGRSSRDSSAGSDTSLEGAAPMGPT

[2] = target: Mitogen-activated protein kinase 7 (Homo sapiens) (UniProt Q13164); test: Gal4-ERK5 driven luciferase induction – cell-based, HTS, primary screen (AID 1508626;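 active = luciferase signal above three times the same-plate solvent-only control wells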;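 note: luciferase driven by Gal4-ERK5 fusion binding five Gal4 sites before minimal TATA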); settings: HeLa Gal4-ERK5 transactivation, 18 h, at 5 µM, stronger effect = higher value
Chain of Mitogen-activated protein kinase 7 (Homo sapiens) (Q13164 whole entry, looked up, the tested form may be a part): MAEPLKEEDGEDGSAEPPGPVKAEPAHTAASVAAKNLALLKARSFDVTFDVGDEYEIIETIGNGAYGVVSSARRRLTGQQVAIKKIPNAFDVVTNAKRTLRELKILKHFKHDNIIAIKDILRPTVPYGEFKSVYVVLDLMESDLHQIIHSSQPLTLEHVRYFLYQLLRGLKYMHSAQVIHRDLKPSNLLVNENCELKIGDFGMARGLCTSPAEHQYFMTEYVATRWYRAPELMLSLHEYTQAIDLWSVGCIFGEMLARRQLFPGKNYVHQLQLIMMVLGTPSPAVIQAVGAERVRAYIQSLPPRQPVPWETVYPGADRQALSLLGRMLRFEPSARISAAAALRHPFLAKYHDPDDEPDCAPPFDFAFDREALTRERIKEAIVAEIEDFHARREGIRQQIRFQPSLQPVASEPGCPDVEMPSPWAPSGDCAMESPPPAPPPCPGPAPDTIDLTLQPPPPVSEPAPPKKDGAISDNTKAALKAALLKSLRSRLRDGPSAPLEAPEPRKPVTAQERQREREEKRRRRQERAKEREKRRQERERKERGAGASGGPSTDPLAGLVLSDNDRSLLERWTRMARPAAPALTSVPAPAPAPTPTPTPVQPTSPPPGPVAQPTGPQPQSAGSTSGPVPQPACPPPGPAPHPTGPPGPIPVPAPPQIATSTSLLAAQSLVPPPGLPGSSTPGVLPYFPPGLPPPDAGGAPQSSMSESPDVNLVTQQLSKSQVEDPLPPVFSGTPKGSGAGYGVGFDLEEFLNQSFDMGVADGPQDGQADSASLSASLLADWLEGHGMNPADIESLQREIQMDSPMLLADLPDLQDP

[3] = growth inhibition, single agent or in combination, cell-based, chromothripsis tumors, cisplatin or BGB combos (AID 1671449); settings: LFS_MB_P medulloblastoma cells;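 note: cells exposed for 96 hours; 0% = vehicle DMSO and 100% = killing by high DMSO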
[4] = growth inhibition, single agent and combos, cell-based, chromothripsis tumors, cisplatin or BGB combos (AID 1671450); settings: HDN33 neuroblastoma cells, stronger effect = higher value;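 note: cells exposed to compound for four days; 0% = vehicle DMSO and 100% = cell killing by high DMSO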
[5] = growth inhibition, single agents and combos, ICB984, cell-based, cisplatin or BGB combos, synergistic combos for chromothripsis tumors (AID 1671451; call rule not given here;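 note: cells exposed for 96 hours before readout; 0% = vehicle DMSO and 100% = killing by high DMSO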); settings: ICB984 medulloblastoma cells, drug combinations, stronger effect = higher value
[6] = growth inhibition, single agents and combos, LFS_MB_1R, cell-based, cisplatin or BGB combos, synergistic combos for chromothripsis tumors (AID 1671452); settings: LFS_MB_1R medulloblastoma cells, stronger effect = higher value;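 note: cells exposed for 96 hours before readout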
[7] = growth inhibition, single agents and combos, HTB85, cell-based, BGB or cisplatin IC20 combos, synergistic combos for chromothripsis tumors (AID 1671453); settings: HTB85 osteosarcoma cells, drug combinations, stronger effect = higher value;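 note: cells exposed for 96 hours before readout; 0% = vehicle DMSO and 100% = high DMSO killing control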
[8] = growth inhibition, single agents and combos, CRL2098, cell-based, BGB or cisplatin IC20 combos, synergistic combos for chromothripsis tumors (AID 1671454); settings: CRL2098 osteosarcoma cells, drug combinations, stronger effect = higher value;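 note: cells exposed for 96 h before readout; 0% = vehicle DMSO and 100% = killing by high DMSO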
[9] = growth inhibition, single agents and combos, HD-MB03, cell-based, BGB or cisplatin IC20 combos, synergistic combos for chromothripsis tumors (AID 1671455; in the data active = inhibition above about 83%;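 note: 0% = vehicle DMSO and 100% = high DMSO as cytotoxic control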); settings: HD-MB03 medulloblastoma cells, stronger effect = higher value
[10] = growth inhibition, single agents and combos, UWB1.289, cell-based, BGB or cisplatin combos, synergistic combos for chromothripsis tumors (AID 1671456); settings: UWB1.289 ovarian carcinoma cells, stronger effect = higher value;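 note: cells exposed to compound for four days; 0% = vehicle DMSO and 100% = killing by high DMSO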
[11] = growth inhibition, single agents and combos, LFS_MB_2R, cell-based, cisplatin combos, synergistic combos for chromothripsis tumors (AID 1671457); settings: LFS_MB_2R medulloblastoma cells, stronger effect = higher value;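 note: cells exposed to compound for four days before readout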
[12] = growth inhibition, MDA-MB-436, cell-based, BGB or cisplatin combos, synergistic combos for chromothripsis tumors (AID 1671458; call rule not given here;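 note: cells exposed for 96 hours; 0% = vehicle DMSO and 100% = killing by high DMSO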); settings: MDA-MB-436 breast carcinoma growth inhibition, drug combinations, stronger effect = higher value
[13] = UWB1.289_BRCA1 ovarian cancer growth, cell-based, BGB or cisplatin combinations (AID 1671459); settings: UWB1.289 BRCA1 ovarian carcinoma, drug combinations, stronger effect = higher value
[14] = drug combination toxicity in non-malignant astrocytes – cell-based, BGB or cisplatin IC20 combos, cytotoxicity control for chromothriptic childhood tumor combination screen (AID 1671460); settings: Human astrocytes, viability inhibition, drug combinations, at 0.5 µM, stronger effect = higher value;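 note: cells exposed to compounds for 96 hours before viability readout; 0% = vehicle and 100% = killing control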
[15] = BT084 cell growth, single and combined drugs, ICGC_MB145, cisplatin and BGB IC40 combos (AID 1671461); settings: BT084 medulloblastoma cells, drug combinations, stronger effect = higher value;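 note: cells exposed to drugs for 96 hours; 0% = vehicle DMSO and 100% = high DMSO full killing control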
[16] = RCMB18 cell growth, single agent and combined, cisplatin and BGB IC40 combos (AID 1671462); settings: RCMB18 medulloblastoma cells, stronger effect = higher value;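 note: cells exposed to compound for four days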
[17] = CRL1545 cell growth, single agent and combined, cisplatin and BGB IC20 combos (AID 1671464); settings: CRL1545 osteosarcoma cells, stronger effect = higher value;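 note: cells exposed to compound for 96 hours before readout; 0% = vehicle DMSO and 100% = high DMSO killing control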
[18] = measured here: combination with BGB IC40, at 0.05 µM
[19] = measured here: with BGB IC20 combination, at 0.5 µM
[20] = measured here: with cisplatin IC20 combination, at 0.5 µM
[21] = measured here: combination with cisplatin, at 0.5 µM
[22] = measured here: combination with cisplatin, at 5 µM

Q: Which results are given for `Nc1nc(=S)c2[nH]cnc2[nH]1`?
A: remaining NAD [1]: 10 nM (inactive); luciferase signal [2]: 52 AU (inactive); inhibition ([3]; at 0.5 µM, stronger effect = higher value): -26.3% (inactive); inhibition ([3]; measured here: combination with BGB IC20, at 0.005 µM): -7.21%; inhibition ([3]; measured here: combination with BGB IC40, at 0.005 µM): -35.9%; inhibition [3, 18]: -9.84%; inhibition ([3]; measured here: combination with cisplatin, at 0.5 µM, stronger effect = higher value): -38.8%; inhibition ([3]; measured here: combination with cisplatin, at 5 µM, stronger effect = higher value): -43.8%; inhibition ([4]; BGB combo, at 5 µM): 73.6%; inhibition ([4]; at 0.5 µM): 33.6% (inactive); inhibition ([4]; cisplatin combo, at 5 µM): 70.5%; inhibition [4, 19]: 23.3%; inhibition [4, 20]: 18.7%; inhibition ([4]; single agent, at 5 µM): 80.7%; inhibition ([5]; BGB IC20 combo, at 0.005 µM): -12.4%; inhibition ([5]; BGB IC40 combo, at 0.005 µM): -52.4%; inhibition ([5]; BGB IC40 combo, at 0.05 µM): -32.5%; inhibition ([5]; at 0.5 µM): -36% (inactive); inhibition ([5]; cisplatin combo, at 0.05 µM): -37.7%; inhibition ([5]; cisplatin combo, at 0.5 µM): -55.5%; inhibition ([5]; cisplatin combo, at 5 µM): -19.8%; inhibition ([5]; measured here: 5 uM single agent, at 5 µM): -9.37%; inhibition ([6]; at 0.5 µM): -22.2% (inactive); inhibition [6, 18]: 5.91%; inhibition [6, 21]: -61.3%; inhibition [6, 22]: -34.3%; inhibition ([7]; at 0.5 µM): 1.06% (inactive); inhibition ([7]; measured here: with BGB IC20, at 0.5 µM): 3.8%; inhibition ([7]; measured here: with BGB IC20, at 5 µM): 46%; inhibition ([7]; measured here: with cisplatin IC20, at 0.5 µM): -7.75%; inhibition ([7]; measured here: with cisplatin IC20, at 5 µM): 16.3%; inhibition ([7]; single agent, at 5 µM): 52.5%; inhibition ([8]; at 0.5 µM): -31.6% (inactive); inhibition ([8]; measured here: combination with BGB at IC20, at 0.5 µM): -18.7%; inhibition ([8]; measured here: combination with cisplatin at IC20, at 0.5 µM): -26.5%; inhibition ([9]; at 0.5 µM): -3.75% (inactive); inhibition ([9]; measured here: combo with BGB at IC20, at 0.5 µM): -3.35%; inhibition ([9]; measured here: combo with cisplatin at IC20, at 0.5 µM): -7.29%; inhibition ([10]; at 0.5 µM): 63.1% (inactive); inhibition ([10]; measured here: inhibition with BGB combination, at 0.05 µM): -17.4%; inhibition ([10]; measured here: inhibition with cisplatin combination, at 0.05 µM): -1.37%; inhibition ([11]; at 0.5 µM): -15.5% (inactive); inhibition [11, 21]: -18.2%; inhibition [11, 22]: -6.5%; inhibition ([12]; at 0.5 µM): 15.1% (inactive); inhibition ([12]; measured here: BGB combination, at 0.5 µM): 4.09%; inhibition ([12]; measured here: BGB combination, at 5 µM): 52.8%; inhibition ([12]; measured here: cisplatin combination, at 0.5 µM): 11.9%; inhibition ([12]; measured here: cisplatin combination, at 5 µM): 66.7%; inhibition ([13]; BGB combination, concentration series, at 5 µM): 113%; inhibition ([13]; at 0.5 µM): 63.6% (inactive); inhibition ([13]; cisplatin combination, concentration series, at 5 µM): 110%; inhibition [14]: 4.77% (inactive); inhibition ([14]; measured here: combo with BGB IC20): -3.14%; inhibition ([14]; measured here: combo with cisplatin IC20): 8.25%; inhibition ([15]; at 0.5 µM): -17.7% (inactive); inhibition ([15]; cisplatin combination, at 0.5 µM): -11.9%; inhibition ([15]; cisplatin combination, at 5 µM): 0.406%; inhibition ([15]; measured here: BGB IC40 combination 0.05 uM, at 0.05 µM): 0.063%; inhibition ([15]; single agent, at 5 µM): 26.6%; inhibition ([16]; at 0.5 µM): -16.7% (inactive); inhibition ([16]; cisplatin combo, at 5 µM): -5.08%; inhibition ([16]; measured here: BGB IC40 combination, at 0.05 µM): -23.1%; inhibition [16, 21]: 12.6%; inhibition ([16]; single agent, at 5 µM): -10.3%; inhibition ([17]; at 0.5 µM): -1.16% (inactive); inhibition [17, 19]: -1.16%; inhibition [17, 20]: -1.16%; inhibition ([17]; single agent, at 0.05 µM): -14.2%; inhibition ([17]; single agent, at 5 µM): 77.7%

Q: Which luciferase signal [2] does the source give for `COc1cc(N)c(Cl)cc1C(=O)NC1CCN(Cc2ccccc2)CC1` here?
A: 48 AU (inactive)
